Test results published in PubChem BioAssay AID777 (Sanford-Burnham Center for Chemical Genomics, 2007).
Hit rate of the full screen: of about 96,000 compounds, about 19,000 (20%) were called active.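 How the source made its calls: active means blocking of liver enzyme CYP2C9 beyond about 50% at 5 µM (limit read from the data); inactive means the rest.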 Only a sample is shown.

molecular target: Cytochrome P450 2C9 (Homo sapiens) (UniProt P11712); assay: blockers of cytochrome P450 2C9 activity – biochemical, luminescence, ADME assay, primary screen (AID 777); details: CYP2C9 Supersomes, luciferin-H conversion, at 5 µM, stronger effect = higher value
Sequence (P11712 whole entry, looked up): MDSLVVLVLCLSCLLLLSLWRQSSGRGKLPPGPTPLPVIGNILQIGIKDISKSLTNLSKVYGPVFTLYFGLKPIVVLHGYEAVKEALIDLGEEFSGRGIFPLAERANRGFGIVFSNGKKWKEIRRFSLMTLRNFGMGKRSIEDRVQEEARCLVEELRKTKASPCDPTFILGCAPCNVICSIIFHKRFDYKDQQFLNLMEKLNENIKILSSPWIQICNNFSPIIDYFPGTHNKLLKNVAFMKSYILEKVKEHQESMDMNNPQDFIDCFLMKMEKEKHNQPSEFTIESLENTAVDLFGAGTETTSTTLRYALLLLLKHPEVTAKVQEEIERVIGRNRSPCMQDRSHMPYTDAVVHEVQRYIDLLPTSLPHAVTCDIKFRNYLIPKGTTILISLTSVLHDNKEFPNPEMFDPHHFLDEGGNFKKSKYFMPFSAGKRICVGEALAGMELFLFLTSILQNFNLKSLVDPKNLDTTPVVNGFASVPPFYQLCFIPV

inhibition, active:
COc1ccccc1N1CCN(C(=O)c2cc3c(-c4ccc(Cl)cc4)nn(C)c3s2)CC1 97.6%, COc1ccc(C(=O)N2CCc3cc(OC)c(OC)cc3C2c2cccc([N+](=O)[O-])c2)cc1 (stereo unspecified) 64.4%, O=C(c1cccc(F)c1)N1CCN(c2ccc([N+](=O)[O-])c(N3CCCCC3)c2)CC1 80.7%, O=C(NCc1ccco1)C1(c2ccc(Cl)cc2)CCCC1 58.8%, COc1ccc(NC(=O)CSc2nc(NS(=O)(=O)c3ccc(C)cc3)cc(=O)[nH]2)cc1 91.7%, O=C(Nc1ccccc1N1CCN(C(=O)c2ccccc2)CC1)c1ccc2c(c1)OCO2 83.3%, COc1cccc(N(CC(=O)NC2CCCC2)C(=O)Cn2nnc(-c3ccc(C)cc3)n2)c1 59.1%, COc1ccc(Br)cc1CN1CCN(C(=O)c2cccc(OC)c2OC)CC1 52.9%, COc1ccc(N(CC(=O)N/N=C/c2cccc3c2OCCO3)S(=O)(=O)c2ccc(NC(C)=O)cc2)cc1 76.1%, Cc1ccc(C)c(NS(=O)(=O)c2cc(Br)cnc2N)c1 63.5%, Cc1cc(N2C(=O)C(=O)/C(=C(/O)c3ccc(Cl)cc3)C2c2cccc(Br)c2)no1 (stereo unspecified) 61.1%, c1ccc(Nc2nc(N3CCOCC3)c3ccccc3n2)cc1 56.9%, CCOc1cccc(-n2nnnc2-c2ccc(OC)cc2)c1 91.4%, COc1ccc(N(C(=O)c2cccnc2)S(=O)(=O)c2ccc3c(c2)n(C)c(=O)n3C)cc1 86.2%, Cc1ccc(C2(c3ccc(C)cc3)NC(=O)N(Cc3c(C)noc3C)C2=O)cc1 60.8%, Cc1ccccc1OCC(=O)Nc1ccc(N2CCN(C(=O)C(C)C)CC2)c(Cl)c1 68.8%, COC(=O)c1ccccc1NC(=O)CN(Cc1ccc(Cl)cc1)S(C)(=O)=O 55.5%, COc1ccc(C(c2nnnn2Cc2cccs2)N2CCN(c3ccccc3)CC2)cc1OC (stereo unspecified) 61.5%, Cn1c(=O)[nH]c(=O)c2c1nc(Br)n2CCCCSc1nc2ccccc2o1 67.6%

inhibition, inactive:
CCn1cc(C(=O)NCc2ccc(OC)cc2OC)c(=O)c2ccc(C)nc21 15.3%, COc1ccc(C2N=C(N)N=C(N)N2c2ccccc2)cc1OC (stereo unspecified) -7%, O=C(COC(=O)c1ccc(S(=O)(=O)N2CCc3ccccc3C2)cc1)NC(=O)NCc1ccco1 10.9%, Clc1ccc(CSc2nnc([C@@H]3CCCN3)o2)cc1 31.8%, COC(=O)CN(c1cccc(C(C)=O)c1)S(C)(=O)=O 40.7%, COc1ccc(Cl)cc1S(=O)(=O)N1CCN(CC(=O)C(C)(C)C)CC1 -142%, COc1ccc(-c2noc(CN(C)S(=O)(=O)c3ccc(C)cc3)n2)cc1 18.8%, O=C(CSc1nnc(-c2ccoc2)o1)N1CCOCC1 -12.9%, COc1ccc(N2C(=O)CCC(C(=O)Nc3ccccn3)C2c2ccc(OC)c(OC)c2)cc1 (stereo unspecified) 2.6%, COC(=O)c1ccc(/C=N\n2c(C)nnc2C)cc1 -3.4%, N#Cc1nc(-c2ccc(OCc3ccccc3)cc2)oc1NCCCN1CCOCC1 41%, CCOC(=O)CNC(=O)CN1C(=O)CCSc2ccccc21 17.8%, COc1ccc(N2CCN(C(=O)CSc3nc4cc(OC)c(OC)cc4cc3C#N)CC2)cc1 26.1%, Cc1[nH]n(-c2ccccc2)c(=O)c1CCOC(=O)c1ccc(C(F)(F)F)cc1 -11.8%, COc1ccc(-c2cc(C(=O)NCc3ccco3)no2)cc1OC -47%, CC(=O)c1c(C)[nH]c(C(=O)NCc2ccc(C)cc2)c1C 49.2%, CCCC(=O)N(CCc1ccccc1)Cc1nc2ccccc2c(=O)[nH]1 38.3%, CCc1nnc(NC(=O)CSc2nc3c(c(=O)n2-c2ccccc2OC)SCC3)s1 7.3%, O=C(Nc1ccc(-c2nnc(-c3ccccc3)o2)cc1)C1CCCO1 (stereo unspecified) -11.1%, Cc1ccc(N)cc1-n1c(C)ccc1C -1.6%, CCOC(=O)CNC(=O)CSc1nnc(COc2ccc(Cl)cc2)n1CC 19.6%, O=c1cc(CSc2ccccn2)nc(N2CCN(c3ccccc3)CC2)[nH]1 3.6%, O=S(=O)(c1ccc(OCC(O)CN2CCN(c3ccccc3Cl)CC2)cc1)N1CCOCC1 (stereo unspecified) 28.3%, FC(F)(F)COc1nc(N2CCCCC2)nc(N2CCNCC2)n1 -4.2%, Cc1ccc2oc(=O)c3cnn(CC(=O)N4CCCCCC4)c3c2c1 4.4%, C=CCNC(=O)c1ccc(C)c(Br)c1 -17.9%, COc1cc(/C=C2/C(=O)ON=C2C)ccc1OCc1ccccc1F -5.4%, CCOc1nc(-c2ccc(OC)cc2)ccc1-c1noc(-c2cc(OC)c(OC)c(OC)c2)n1 8.3%, N/C(=N\OC(=O)CCC1CCCCC1)c1ccccn1 0.9%, Cn1c(SCC(=O)c2cccs2)nnc1-c1ccco1 -12.6%, CC(=O)c1cc2c(cc1N)OCO2 3.4%, COc1ccc(C(=O)Cc2cnn(-c3ccccc3)c2)c(O)c1 5%, CCOC(=O)C1=C(O)CSC1=Nc1cccc(Cl)c1 9%, O=C(NC1CCCC1)c1ccc(Br)s1 33.9%, Cc1nc2nc(COc3ccccc3)[nH]n2c(=O)c1C 1.1%, COc1ccccc1C(=O)Oc1ccc(N2C(=O)CCC2=O)cc1 -113%, CCOC(=O)c1ccc(NC(=O)CSc2nnc(COc3ccccc3OC)n2C)cc1 11.7%, O=C(NCc1ccco1)c1cc(-c2cccnc2)nc2ccc(Cl)cc12 17.9%, NC(=S)c1ccc(C(N)=S)o1 23.3%, OC(CN1C2=NCCCN2c2ccccc21)c1ccc(Br)cc1 (stereo unspecified) 17.7%, Cc1ccccc1CS(=O)(=O)CC1(O)CCN(C(=O)c2cccc(C(F)(F)F)c2)CC1 4.9%, CCOC(=O)N1CCC(NC(=O)Cn2cc3c(n2)CCCCC3)CC1 -10.8%, CCN(CC)CC(=O)Nc1nn(-c2ccccc2)nc1C(N)=O -20.1%, COc1ccc(C(=O)NC(=O)CSc2nnc(-c3ccco3)n2-c2ccccc2)cc1 -13.3%, O=S(=O)(O)CCN1CCOCC1 1.4%, CC1(C)CC(CCC(=O)Nc2ccccc2Cl)C(=O)O1 (stereo unspecified) -35.4%, CS(=O)(=O)N(CC(=O)Nc1ccc(F)cc1F)c1cccc([N+](=O)[O-])c1 13.3%, O=C(CN1CCOCC1)Nc1ccc(NC(=O)CN2CCOCC2)c(Cl)c1 -1.8%, CCOc1ccc(NC(=O)CCC(=O)n2nc(C)cc2C)cc1 5.6%, CCOC(=O)N1CCN(C(=O)COc2ccc(Cl)cc2C)CC1 -15.4%, CCN1C(=O)/C(=C\N2CCN(c3cccc(Cl)c3)CC2)SC1=S 4.9%, CCc1c(C)nc2cc(-c3cccs3)[nH]n2c1=O 30.3%, Cc1ccc(C(=O)NCC2CCCO2)o1 (stereo unspecified) 2.8%, CC1COC2C(O1)N(S(C)(=O)=O)CCN2S(C)(=O)=O (stereo unspecified) -18.1%, CN(CCC#N)c1ncnc2scc(-c3ccccc3)c12 19.4%, COc1ccc(CCN(C)C(=O)C2CCCN(Cc3ccc(OC)c(OC)c3)C2)cc1OC (stereo unspecified) 27.1%, Cc1ccc(Oc2ccc3c(c2)C(=O)N(c2cccc4cccnc24)C3=O)cc1 -11.5%, FC(F)(F)c1nnc2ccc(N3CCN(c4ccccc4)CC3)nn12 27.4%, COc1ccccc1N1CCN(C(=O)CN(Cc2ccc(Cl)cc2)S(C)(=O)=O)CC1 41.4%, CCCCCn1c(SCCC(C)C)nc2c1c(=O)[nH]c(=O)n2C 10.1%, COc1cc2c(cc1OC)C(c1ccc(C)o1)CC(=O)N2 (stereo unspecified) -9%, CCCC(=O)N1CCc2[nH]c3ccccc3c2C1 8.3%, COc1ccccc1C(=O)N1CCNC(=O)C1CC(=O)Nc1ccc(Cl)cc1 (stereo unspecified) 27.9%, Cc1nn(C)cc1/C=N/NC(=O)c1sc2ccccc2c1Cl 23.6%, c1ccc(CSc2ncnc3c2sc2nc(N4CCOCC4)c4c(c23)CCCC4)cc1 10.4%, Cn1c(=O)[nH]c(=O)c2c1nc(N1CCN(CCO)CC1)n2CCSc1nc2ccccc2s1 -5.4%, Cc1c(-c2ccccc2)cn2c1-c1ccc(C)n1CC2 -10.8%, Cc1ccc(C2=NN(C)c3nc4ccccc4n3C2)cc1 6.9%, Cn1sc(NC(=O)c2ccccc2)nc1=O 19.9%, CC(C)C(NC(=O)c1ccc(Cl)cc1)C(=O)O (stereo unspecified) -5.3%, O=[N+]([O-])c1ccccc1/C=N/n1c(COc2ccccc2)n[nH]c1=S 8.7%, O=C(Nc1ccc2c(c1)OCCO2)C1CCCN(c2ncccn2)C1 (stereo unspecified) -3.8%, Cc1ccsc1C(=O)OCC(=O)c1cc(C)n(CC2CCCO2)c1C (stereo unspecified) -70.9%, Cc1ccc2c(c1)C(O)(CC(=O)c1cccnc1)C(=O)N2 (stereo unspecified) 8.4%, O=C1c2ccccc2C(=O)N1Cc1cc(-c2ccccc2Cl)no1 -135%, CCOC(=O)Cn1c(=O)oc2cc(S(=O)(=O)N(C)Cc3ccco3)ccc21 28.8%, CN(c1ccc(C(=O)NCCC2=CCCCC2)cc1)S(C)(=O)=O -11.3%, COCCNC(=O)C(c1ccc(C)o1)N(Cc1cccs1)C(=O)c1snc(C(N)=O)c1N (stereo unspecified) 3.7%, CCOC(=O)c1c(C)oc2ccc(OCC(=O)N(CC)CC)cc12 -13.4%, O=C(c1ccc(S(=O)(=O)N2CCOCC2)cc1)N1CCN(c2ccccc2)CC1 -4.5%, CCC(=O)c1ccc(OCC(O)CN2C(=O)NC(C)(C)C2=O)cc1 (stereo unspecified) 0.4%, O=C(O)CCC(=O)Nc1ccc(N2CCOCC2)cc1 3.7%
